These results are taken from PubChem BioAssay (Tox21).

A number with no mark means an inactive call. Inconclusive results are not listed. Calls of active or inactive are those of the source. Unless noted, calls follow the shape of the dose curve; as a rule, active = well fitted curve in the direction sought with a large enough effect in the repeat runs; inconclusive = weak or mixed curves; inactive = no such curve, though single readings can be large; an effect the other way counts as inactive or inconclusive.

Test [1] in a line: qHTS assay for small molecule agonists of the p53 signaling pathway (AID 651631; calls by dose curve; also: nearly all actives have a fitted effect of over 15% in size). In a few lines:
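Testing took place in human colorectal HCT-116 cells with stable p53RE-driven beta-lactamase. After 16 h of compound exposure at 37 °C, a FRET substrate was added and fluorescence recorded 2 h later.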
For orientation: qHTS replaces the single test concentration by a dilution series.

A short description of test [2]: qHTS assay for small molecules that induce genotoxicity in human embryonic kidney cells expressing luciferase-tagged ATAD5 (AID 651632). Also: nearly all actives have a fitted effect of over 15% in size. In a few lines:
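Luminescent reporter readout, HEK293T ATAD5-luc line: 16 hr drug exposure (37C, 5% CO2) followed by Amplite, 30 min RT.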

A short description of test [3]: qHTS assay for small molecule agonists of the p53 signaling pathway - cell viability (AID 651633; calls by dose curve; also: series mostly up to about 83 µM; nearly all actives have a fitted effect of over 30% in size). In a few lines: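 p53RE-bla cells were treated with compound for 16 hours at 37 C. Cytotoxicity was then measured as CellTiter-Glo luminescence after 30 min at room temperature.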
A short description of test [4]: qHTS assay for small molecules that induce genotoxicity in human embryonic kidney cells expressing luciferase-tagged ATAD5 - cell viability (AID 651634; calls by dose curve; also: nearly all actives have a fitted effect of over 25% in size). In a few lines: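 Viability read: CellTiter-Fluor fluorescence, 30 min at 37C. Cells: HEK293T, luciferase-tagged ATAD5. Exposure: 15.5 hr, 37C, 5% CO2, compound or DMSO vehicle.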
Test [5] in a line: qHTS assay for small molecule disruptors of the mitochondrial membrane potential - cell viability (AID 720634; calls by dose curve;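 also: human HepG2 liver cancer cells; series mostly up to about 83 µM; nearly all actives have a fitted effect of over 20% in size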). In a few lines: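 HepG2, 1 hr compound, 37 C. ATP luminescence via CellTiter-Glo, 30 min RT, same well as m-MPI.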
The nature of test [6]: qHTS assay for small molecule disruptors of the mitochondrial membrane potential (AID 720635). Also: potency is read from the fitted curve at half-maximal effect. In a few lines: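 HepG2 cells exposed to compound 1 hr at 37C, then Mito-MPS dye 30 min. Ratio read of aggregate (540/590 nm) versus monomer (490/535 nm) fluorescence.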
The nature of test [7]: qHTS assay to test for compound auto fluorescence at 590 nm (red) in HepG2 cells (AID 720674). In a few lines:
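Seeding: 2,000 HepG2 cells/well, MEM/10% FBS, overnight 37 C. Dosing: compound vs DMSO. Incubation: 1 hr, 37 C, 5% CO2. Read: fluorescence 540 ex/590 em, Rose Bengal sodium as red reference.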

The nature of test [8]: qHTS assay to test for compound auto fluorescence at 535 nm (green) in HepG2 cells (AID 720675).
Test [9] can be described thus: qHTS assay to test for compound auto fluorescence at 460 nm (blue) in HEK293 cells (AID 720678). In a few lines:
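Intrinsic compound fluorescence is recorded in live HEK293 cultures after overnight incubation at 37C, 5% CO2, using excitation 405 nm and emission 460 nm. Values are referenced to triamterene.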

A short description of test [10]: qHTS assay to test for compound auto fluorescence at 590 nm (red) in HEK293 cells (AID 720679). In a few lines:
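Red autofluorescence, HEK293 cells: 2,000 cells/well; attach 4-5 hr 37C; add 23 nL cpd or DMSO; incubate o/n 37C 5% CO2; read Ex540/Em590; Rose Bengal sodium reference.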

Test [11] can be described thus: qHTS assay to test for compound auto fluorescence at 535 nm (green) in HEK293 cells (AID 720680).
Test [12] is described as follows: qHTS assay to test for compound auto fluorescence at 460 nm (blue) in HEK293 cell free culture (AID 720681). In a few lines: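 Compounds were added to cell-free DMEM with 10% FBS and fluorescence read directly. The blue channel used 405 nm excitation and 460 nm emission, with triamterene as the reference fluorophore.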
The nature of test [13]: qHTS assay to test for compound auto fluorescence at 535 nm (green) in HEK293 cell free culture (AID 720682). In a few lines:
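DMEM + 10% FBS, cell-free; cpd or DMSO pinned in; Ex485/Em535 read; output as fluorescein-equivalent signal.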

Test [14] in a line: qHTS assay to test for compound auto fluorescence at 590 nm (red) in HEK293 cell free culture (AID 720683). In a few lines:
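Cell-free wells of DMEM with 10% FBS received compound, and intrinsic fluorescence was read at excitation/emission 540/590 nm. Values expressed as equivalence to Rose Bengal sodium.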

Test [15] can be described thus: qHTS assay to test for compound auto fluorescence at 590 nm (red) in HepG2 cell free culture (AID 720684). In a few lines:
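Compound was pinned into wells holding MEM with 10% FBS and no cells, and red fluorescence was read at Ex/Em 540/590 nm. Signal is expressed as auto fluorescence equivalency relative to Rose Bengal sodium.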

The nature of test [16]: qHTS assay to test for compound auto fluorescence at 460 nm (blue) in HepG2 cell free culture (AID 720685). In a few lines:
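Compound (23 nL) or DMSO pinned into cell-free MEM with 10% FBS; blue fluorescence read at 405/460 nm excitation/emission, expressed as auto-fluorescence equivalency to triamterene.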

A short description of test [17]: qHTS assay to test for compound auto fluorescence at 535 nm (green) in HepG2 cell free culture (AID 720686).
Test [18] in a line: qHTS assay to test for compound auto fluorescence at 460 nm (blue) in HepG2 cells (AID 720687). In a few lines:
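HepG2 cells in MEM with 10% FBS, attached overnight at 37 C, were exposed to compound or DMSO for 1 hr at 37 C, 5% CO2. Blue fluorescence was read at 405/460 nm, with triamterene as reference fluorophore.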

Test [19] concerns the target Glucocorticoid receptor (Homo sapiens) (UniProt P04150). Put plainly: qHTS assay to identify small molecule agonists of the glucocorticoid receptor (GR) signaling pathway (AID 720691; active = well fitted activation curve with a large enough effect in the signal ratio in the repeat runs, not every such curve was filed as active; the % refers to the signal ratio). In a few lines: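 qHTS in GR-bla HeLa cells: 4 h settling at 37 C/5% CO2, 18 h compound incubation at 37 C, 2 h LiveBLAzer B/G FRET substrate at room temperature, fluorescence intensity measured.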

The target is the same in test [20]. Put plainly: qHTS assay to identify small molecule antagonists of the glucocorticoid receptor (GR) signaling pathway (AID 720692; active = well fitted inhibition curve with a large enough effect in the signal ratio in the repeat runs, not every such curve was filed as active; the % refers to the signal ratio). In a few lines:
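Inhibition of glucocorticoid signalling is measured in HeLa cells with a GRE-controlled beta-lactamase reporter; cells are co-treated with compound and 5 nM dexamethasone (final) for 18 h before FRET substrate readout.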

Sequence of Glucocorticoid receptor (Homo sapiens) (P04150 whole entry, looked up): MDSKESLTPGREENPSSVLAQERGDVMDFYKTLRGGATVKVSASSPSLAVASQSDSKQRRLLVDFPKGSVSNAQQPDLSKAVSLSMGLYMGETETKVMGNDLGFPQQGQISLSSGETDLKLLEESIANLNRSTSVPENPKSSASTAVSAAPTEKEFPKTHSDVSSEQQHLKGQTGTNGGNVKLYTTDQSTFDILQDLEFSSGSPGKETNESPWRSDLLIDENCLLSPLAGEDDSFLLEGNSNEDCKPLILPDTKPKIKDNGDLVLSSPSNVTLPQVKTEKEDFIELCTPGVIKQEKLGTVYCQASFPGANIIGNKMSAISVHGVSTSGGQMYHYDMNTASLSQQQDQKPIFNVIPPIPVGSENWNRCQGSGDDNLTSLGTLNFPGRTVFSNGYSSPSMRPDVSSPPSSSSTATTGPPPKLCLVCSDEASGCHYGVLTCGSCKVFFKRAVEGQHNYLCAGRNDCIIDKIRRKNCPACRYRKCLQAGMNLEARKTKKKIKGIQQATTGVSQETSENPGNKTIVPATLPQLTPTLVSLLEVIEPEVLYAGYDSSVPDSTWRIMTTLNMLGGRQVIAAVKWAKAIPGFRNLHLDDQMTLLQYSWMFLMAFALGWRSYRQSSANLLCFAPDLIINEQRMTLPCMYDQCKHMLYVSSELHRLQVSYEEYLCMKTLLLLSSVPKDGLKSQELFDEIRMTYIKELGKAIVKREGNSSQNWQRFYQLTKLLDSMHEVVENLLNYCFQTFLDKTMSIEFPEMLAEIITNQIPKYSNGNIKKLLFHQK

Turning to `CSc1nc(NC2CC2)nc(NC(C)(C)C)n1`, the Potency result in test [1], in test [2], in test [3], in [4], in test [5] and in test [9] was “inactive” throughout. Further, the Potency entry in test [12], in test [16] and in test [18] was “inactive” in each case. Further, the Potency in test [6] is 8.63 µM (active). Further, the call in [7], in test [8], in test [10], in test [11], in [13] and in test [14] was inactive. Further, the outcome in test [15] and in test [17] was inactive.
Regarding `CCOC(=O)[C@H](CCc1ccccc1)N[C@@H](C)C(=O)N1CCC[C@H]1C(=O)O`, the Potency result in test [1], in test [2], in [3], in [4], in test [5] and in test [6] was “inactive” in each case. Moreover, the Potency result in test [9], in [12], in test [16], in test [18], in [19] and in test [20] was “inactive” in each case. Besides, the compound was called inactive in test [7], in test [8], in test [10], in [11], in [13] and in [14]. In addition, the compound was called inactive in [15] and in test [17].
Turning to `COc1cc(C(=O)N2CCOCC2)cc(OC)c1OC`, the Potency entry in test [1], in test [2], in [3], in test [4], in [5] and in test [6] was “inactive” throughout. Further, the Potency entry in [9], in test [12], in test [16], in [18], in [19] and in test [20] was “inactive” in each case. Besides, the call in [7], in test [8], in test [10], in test [11], in test [13] and in test [14] was inactive. Moreover, the compound was classed as inactive in test [15] and in test [17].
`CCC(=O)/C=C/c1ccc(OC)cc1`: the Potency entry in [1], in test [2], in test [3], in test [4], in [5] and in [6] was “inactive” in each case. Also, the Potency entry in [9], in test [12], in [16], in test [18] and in [19] was “inactive” each time. For the same compound, the compound was classed as inactive in test [7], in [8], in test [10], in [11], in test [13] and in test [14]. Moreover, the compound was classed as inactive in [15] and in test [17].
Regarding `CC(C)c1cccc(O)c1`, the Potency entry in [1], in test [2], in test [3], in test [4], in test [5] and in test [9] was “inactive” each time. Also, the Potency result in [12], in test [16], in [18], in [19] and in test [20] was “inactive” throughout. For the same compound, the Potency in test [6] is 64.4 µM (active). The outcome in [7], in test [8], in test [10], in test [11], in test [13] and in test [14] was inactive. Also, the compound was classed as inactive in test [15] and in test [17].
For `CC(C)[N+](C)(C)CC(O)COc1cccc2ccccc12` (configuration not stated), the Potency entry in [1], in test [2], in test [3], in test [4], in test [5] and in test [6] was “inactive” throughout. For the same compound, the Potency entry in [9], in [12], in [16], in test [18], in test [19] and in test [20] was “inactive” in each case. Moreover, the compound was called inactive in test [7], in test [8], in test [10], in test [11], in test [13] and in [14]. The compound was called inactive in test [15] and in [17].
